The test system of one experiment is Roseburia intestinalis. The experiment is described as follows: growth AUC relative to DMSO control (median of replicates) (fraction); higher = more growth (less inhibition), active = hit call of the paper. The note with it: 20 µM; 24 h. The method in brief: (§1)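 For each compound at 20 µM (1% DMSO), gut bacterial monocultures seeded at OD600 0.05 grew anaerobically in mGAM at 37 °C in round-bottom 96-well plates. Hourly OD600 readings over 24 h gave growth curves whose minimum OD was set to 0. Area under these curves was normalised to the plate median of solvent-only wells, or to row and column medians on the industrial chemical plate. Values are medians of three biological replicates grown on separate days.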

The subject of another experiment is Streptococcus salivarius. The experiment is described as above. The note with it: 20 µM; 24 h. An outline of the steps: as §1

Values joined by “and” are separate entries in the source; they are usually repeats but may differ in a detail not shown here. Equal entries are not always repeated. A number with no mark means an inactive call.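 The calls were made as follows: active = AUC reduced over 20% with Padj below 0.05 in at least 2 of 3 replicates; inactive = otherwise.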

As to `CNC(=O)Oc1ccccc1OC(CCl)OC` (stereo not drawn), the figures for the “growth AUC” value in the experiment on Roseburia intestinalis and in the experiment on Streptococcus salivarius were 0.961 and 0.996, respectively.
Take `CCCC1COC(Cn2cncn2)(c2ccc(Cl)cc2Cl)O1` (stereo not drawn): the “growth AUC” value in the experiment on Roseburia intestinalis is 0.995; in the experiment on Streptococcus salivarius, 0.964.
Taken in the same sequence, the figures for `O=P(O)(O)CCCl` were 1.03 and 1.04.
Taken in the same sequence, the figures for `Oc1cc(Cl)cc(Cl)c1` were 1.01 and 1.
Taken in the same sequence, the figures for `CCNc1nc(Cl)nc(NC(C)(C)C#N)n1` were 1.03 and 0.976.
`CCCCCCCCn1sccc1=O`: the “growth AUC” value in the experiment with Roseburia intestinalis is 0.449 (active); in the experiment on Streptococcus salivarius, 0.815.
On to `CC(=NC#N)N(C)Cc1ccc(Cl)nc1`, for which the “growth AUC” value is 0.956 and 1.02 in the experiment on Roseburia intestinalis; 1.05 and 1.06 in the experiment with Streptococcus salivarius.
Turning to `O=C(O)c1cc(Oc2ccc(C(F)(F)F)cc2Cl)ccc1[N+](=O)[O-]`, the “growth AUC” value with Roseburia intestinalis was 0.963; in the experiment on Streptococcus salivarius, 0.987.
As to `O=[N+]([O-])C(Br)(CO)CO`, the “growth AUC” value in the experiment with Roseburia intestinalis was 0.964; with Streptococcus salivarius, 0.967.
The like results for `COCC(=O)N(c1c(C)cccc1C)[C@H](C)C(=O)OC` were, in that order, 0.966 and 1.02.
Taken in the same sequence, the figures for `CCc1nn(C)c(C(=O)NCc2ccc(C(C)(C)C)cc2)c1Cl` were 0.96 and 0.906.
The like results for `CC(CCl)OP(=O)(OC(C)CCl)OC(C)CCl` (mixture of isomers) were, in that order, 0.967 and 1.01.
For `CCOC(=O)Nc1cccc(OC(=O)Nc2ccccc2)c1`, the “growth AUC” value in the experiment with Roseburia intestinalis was 1.01; in the experiment with Streptococcus salivarius it was 1.02.
Taken in the same sequence, the figures for `CCOP(=S)(OCC)Oc1nc(Cl)c(Cl)cc1Cl` were 1.01 and 1.06.

Values taken from the supplement of paper PMC12669032.
